Targets with a hit are over-represented here; the source holds about 8,800 in all. About 0.5% of all pairs of compound and target were hits.
Legend:
Test in all cases: log2 fold change, soluble protein after heating vs DMSO (PISA); higher = thermal stabilisation; K562 lysate, 10 uM; active = over 0.2 and 3.5 SD of the protein, either way, in both replicates (recomputed)
[1] = compound: C#Cc1cccc(Nc2ncnc3cc(OCCOC)c(OCCOC)cc23)c1 [erlotinib]
How it was run: (§1)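 A 30 min treatment with 10 μM compound was applied to crude K562 extract at 1 mg/mL protein in PBS pH 7.4 with 1 mM MgCl2. Heating for 3 min spanned 48°C-58°C, after which aliquots were pooled, adjusted to 0.5% NP-40 at 4°C and spun at 21,000xg for 90 min. TMTpro 16plex LC-MS/MS of the supernatant, with channel sums equalised, gave values recorded as log-two fold change in thermal stability against solvent controls, from duplicates.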

[2] = compound: C/C(=N\NC(=O)C1=CC(=CC=C1)S(=O)(=O)N2CCOCC2)/C3=C(C=CC(=C3)Cl)O
How it was run: as §1

[3] = compound: C1=CC(=CC=C1C2=NC3=C(N2)C=C(C=C3)C(=O)N)OC4=CC=C(C=C4)Cl
How it was run: as §1

[4] = compound: C1=CC2=C(C=CC(=C2)/C=C\3/C(=O)NC(=NCC4=CC=CS4)S3)N=C1
How it was run: as §1

[5] = compound: C1=CC2=NC=CN=C2C=C1/C=C/3\C(=O)NC(=O)S3
How it was run: as §1

[6] = compound: C1=CC=C(C=C1)C2=NC(=C(N2)C3=CC=NC=C3)C4=CC(=C(C=C4)Cl)O
How it was run: as §1

[7] = compound: C1=CC=C2C(=C1)C3=NNC4=CC=CC(=C43)C2=O
How it was run: as §1

[8] = compound: C1CCN(C1)C(=O)NC2=CC=CC(=C2)NC3=NC=C(C(=N3)NCCC4=CN=CN4)Br
How it was run: as §1

[9] = compound: C1CN(CCC1(CC2=CC=C(C=C2)Cl)N)C3=NC=NC4=C3C=CN4
How it was run: as §1

[10] = compound: C1COCCN1CCN2C3=CC=CC=C3N=C2NC(=O)C4=CC(=CC=C4)[N+](=O)[O-] [IRAK-1-4 Inhibitor I]
How it was run: as §1

[11] = compound: C=CC(=O)N1CCC[C@@H](n2nc(-c3ccc(Oc4ccccc4)cc3)c3c(N)ncnc32)C1 [ibrutinib]
How it was run: as §1

[12] = compound: CC(=O)c1cnc2ccc(-c3cc(Cl)c(O)c(Cl)c3)nc2c1N[C@H]1CC[C@H](CN(C)C)CC1
How it was run: as §1

[13] = compound: CC(C)(C)Cn1c(N)nc2ccc(-c3[nH]c(C(C)(C)C)nc3-c3ccc(F)cc3)nc21 [ralimetinib]
How it was run: as §1

[14] = compound: CC(C)(O)CC(=O)NCCn1ccc2ncnc(Nc3ccc(Oc4cccc(C(F)(F)F)c4)c(Cl)c3)c21
How it was run: as §1

[15] = compound: CC(C)C1=C2N=C(C=C(N2N=C1)NCC3=CC=CC=C3)NCCCCCCN
How it was run: as §1

[16] = compound: CC1=C(C(CC(=O)N1)C2=CC=C(C=C2)C(F)(F)F)C(=O)NC3=C(C=C4C(=C3)C=NN4)F
How it was run: as §1

[17] = compound: CC1=C(C2=C(C=C1)C(=O)C3=CC=CC=C3N2CCCN)C
How it was run: as §1

[18] = compound: CC1=C(C=C(C=C1)NC(=O)C2=CC(=CC=C2)C(C)(C)C#N)NC3=CC4=C(C=C3)N=CN(C4=O)C
How it was run: as §1

[19] = compound: CC1=C(C=C(C=C1)NC(=O)C2=CC(=CC=C2)N(C)C)NC(=O)C3=CC=C(C=C3)O
How it was run: as §1

[20] = compound: CC1=CC=C(C=C1)SC2=C3C=C(SC3=CN=C2)C(=O)N
How it was run: as §1

Measured: log2 fold change

ERBIN isoform 8 (UniProt Q96RT1)
Chain of UniProt Q96RT1 (Q96RT1 whole entry, looked up): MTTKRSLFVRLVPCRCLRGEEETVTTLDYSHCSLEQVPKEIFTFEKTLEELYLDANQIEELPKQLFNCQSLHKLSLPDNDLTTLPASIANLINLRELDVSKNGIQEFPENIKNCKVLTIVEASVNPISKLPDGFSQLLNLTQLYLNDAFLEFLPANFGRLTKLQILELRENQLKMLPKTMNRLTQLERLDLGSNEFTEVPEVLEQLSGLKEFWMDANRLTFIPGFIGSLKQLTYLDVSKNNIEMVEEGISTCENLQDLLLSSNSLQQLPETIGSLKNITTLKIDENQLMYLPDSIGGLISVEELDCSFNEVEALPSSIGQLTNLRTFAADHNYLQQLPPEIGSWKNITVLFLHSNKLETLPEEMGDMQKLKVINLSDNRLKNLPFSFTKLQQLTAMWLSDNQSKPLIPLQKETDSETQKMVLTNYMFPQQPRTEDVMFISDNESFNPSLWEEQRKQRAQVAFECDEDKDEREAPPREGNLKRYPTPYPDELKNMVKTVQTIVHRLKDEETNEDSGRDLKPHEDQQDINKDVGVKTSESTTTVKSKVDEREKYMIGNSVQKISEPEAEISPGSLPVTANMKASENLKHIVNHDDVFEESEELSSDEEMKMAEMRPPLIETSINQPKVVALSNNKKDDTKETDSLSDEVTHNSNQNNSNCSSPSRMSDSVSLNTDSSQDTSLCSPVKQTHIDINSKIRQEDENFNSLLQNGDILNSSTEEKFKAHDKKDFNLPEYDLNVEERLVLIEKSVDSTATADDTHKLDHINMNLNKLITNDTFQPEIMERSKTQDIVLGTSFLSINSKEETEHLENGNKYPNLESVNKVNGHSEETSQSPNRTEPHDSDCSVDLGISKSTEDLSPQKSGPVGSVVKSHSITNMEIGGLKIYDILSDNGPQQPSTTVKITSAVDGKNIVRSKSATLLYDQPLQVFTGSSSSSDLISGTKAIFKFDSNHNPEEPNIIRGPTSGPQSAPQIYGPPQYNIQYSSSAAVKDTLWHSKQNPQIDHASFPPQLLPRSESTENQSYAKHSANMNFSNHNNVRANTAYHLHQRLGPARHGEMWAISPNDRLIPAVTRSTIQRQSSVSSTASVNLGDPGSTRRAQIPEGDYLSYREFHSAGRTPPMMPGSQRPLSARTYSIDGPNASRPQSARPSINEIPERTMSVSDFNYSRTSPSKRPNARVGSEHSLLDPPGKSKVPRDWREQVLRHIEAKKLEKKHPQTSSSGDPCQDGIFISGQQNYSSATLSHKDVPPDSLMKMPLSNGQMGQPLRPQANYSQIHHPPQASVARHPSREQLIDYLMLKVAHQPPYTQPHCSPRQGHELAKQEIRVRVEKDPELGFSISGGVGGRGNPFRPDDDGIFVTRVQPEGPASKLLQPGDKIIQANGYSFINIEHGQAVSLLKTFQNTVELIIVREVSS
inactive: [1] 0 | [2] -0.002 | [3] -0.008 | [4] 0.044 | [5] -0.032 | [6] -0.001 | [7] -0.034 | [8] 0.007 | [9] 0.023 | [10] -0.034 | [11] 0.029 | [12] -0.011 | [13] -0.003 | [14] 0.01 | [15] -0.003 | [16] -0.037 | [17] 0.012 | [18] -0.007 | [19] 0.019 | [20] -0.01

GALNT2 (UniProt Q10471)
inactive: [1] -0.028 | [2] 0.005 | [3] -0.098 | [4] 0.054 | [5] -0.004 | [6] -0.04 | [7] -0.056 | [8] -0.045 | [9] 0.002 | [10] -0.012 | [11] -0.004 | [12] 0 | [13] 0.006 | [14] 0.022 | [15] -0.005 | [16] 0.015 | [17] 0.031 | [18] -0.041 | [19] -0.012 | [20] -0.016

FBXO45 (UniProt P0C2W1)
Chain of UniProt P0C2W1 (P0C2W1 whole entry, looked up): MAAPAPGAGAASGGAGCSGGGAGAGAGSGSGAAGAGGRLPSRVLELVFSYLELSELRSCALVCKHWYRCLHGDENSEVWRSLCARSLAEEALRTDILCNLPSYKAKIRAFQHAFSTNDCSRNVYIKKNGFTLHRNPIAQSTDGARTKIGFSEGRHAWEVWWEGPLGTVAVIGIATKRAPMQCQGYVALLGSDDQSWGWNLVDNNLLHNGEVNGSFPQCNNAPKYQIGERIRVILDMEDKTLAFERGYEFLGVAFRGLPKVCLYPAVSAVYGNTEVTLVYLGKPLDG
inactive: [1] 0.077 | [2] 0.016 | [3] -0.033 | [4] 0.092 | [5] -0.099 | [6] -0.126 | [7] -0.069 | [8] 0.018 | [9] 0.01 | [10] -0.043 | [11] 0.207 | [12] 0.075 | [13] 0.173 | [14] 0.045 | [15] 0.043 | [16] 0.015 | [18] 0.064 | [19] 0.018 | [20] 0.081

GABPB1 isoform 3 (UniProt Q06547)
inactive: [1] -0.03 | [2] -0.042 | [3] -0.051 | [4] 0.016 | [5] 0.045 | [6] -0.048 | [7] -0.035 | [8] -0.032 | [9] 0.084 | [10] 0.078 | [11] 0.085 | [12] -0.027 | [13] 0.043 | [14] -0.068 | [15] 0.121 | [17] 0.099 | [18] -0.051 | [19] -0.042 | [20] 0.03

ERAL1 (UniProt O75616)
inactive: [1] -0.016 | [2] -0.003 | [3] 0.05 | [4] -0.014 | [5] 0.03 | [6] 0.015 | [7] -0.027 | [8] -0.041 | [9] -0.047 | [10] -0.042 | [11] 0.052 | [12] -0.042 | [13] 0.03 | [14] 0.011 | [15] -0.007 | [16] 0.047 | [17] 0.03 | [18] 0.014 | [19] 0.045 | [20] 0.018

EEFSEC (UniProt P57772)
Chain of UniProt P57772 (P57772 whole entry, looked up): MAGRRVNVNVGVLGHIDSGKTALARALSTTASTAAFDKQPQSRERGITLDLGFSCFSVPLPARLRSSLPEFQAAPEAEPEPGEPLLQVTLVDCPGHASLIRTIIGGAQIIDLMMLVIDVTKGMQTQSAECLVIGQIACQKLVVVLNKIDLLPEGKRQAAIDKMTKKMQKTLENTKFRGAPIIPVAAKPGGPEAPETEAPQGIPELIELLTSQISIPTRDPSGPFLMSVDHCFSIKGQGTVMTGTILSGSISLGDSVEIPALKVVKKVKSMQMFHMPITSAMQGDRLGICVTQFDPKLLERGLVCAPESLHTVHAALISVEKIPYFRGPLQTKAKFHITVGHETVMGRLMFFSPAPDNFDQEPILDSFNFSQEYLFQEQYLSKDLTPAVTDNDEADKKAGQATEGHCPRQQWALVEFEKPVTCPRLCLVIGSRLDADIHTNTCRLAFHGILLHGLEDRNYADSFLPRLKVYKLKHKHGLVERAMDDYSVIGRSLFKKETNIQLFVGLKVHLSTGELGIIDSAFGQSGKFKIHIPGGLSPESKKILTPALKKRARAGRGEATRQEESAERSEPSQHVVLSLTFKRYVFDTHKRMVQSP
inactive: [1] -0.006 | [2] 0.054 | [3] -0.044 | [4] -0.022 | [5] 0.006 | [6] -0.044 | [7] -0.054 | [8] -0.025 | [9] -0.007 | [10] -0.024 | [11] 0.031 | [12] -0.03 | [13] 0.019 | [14] -0.013 | [15] -0.025 | [16] -0.011 | [17] 0.005 | [18] 0.011 | [19] 0.039 | [20] 0.006

EIF2AK2 (UniProt P19525)
Chain of UniProt P19525 (P19525 whole entry, looked up): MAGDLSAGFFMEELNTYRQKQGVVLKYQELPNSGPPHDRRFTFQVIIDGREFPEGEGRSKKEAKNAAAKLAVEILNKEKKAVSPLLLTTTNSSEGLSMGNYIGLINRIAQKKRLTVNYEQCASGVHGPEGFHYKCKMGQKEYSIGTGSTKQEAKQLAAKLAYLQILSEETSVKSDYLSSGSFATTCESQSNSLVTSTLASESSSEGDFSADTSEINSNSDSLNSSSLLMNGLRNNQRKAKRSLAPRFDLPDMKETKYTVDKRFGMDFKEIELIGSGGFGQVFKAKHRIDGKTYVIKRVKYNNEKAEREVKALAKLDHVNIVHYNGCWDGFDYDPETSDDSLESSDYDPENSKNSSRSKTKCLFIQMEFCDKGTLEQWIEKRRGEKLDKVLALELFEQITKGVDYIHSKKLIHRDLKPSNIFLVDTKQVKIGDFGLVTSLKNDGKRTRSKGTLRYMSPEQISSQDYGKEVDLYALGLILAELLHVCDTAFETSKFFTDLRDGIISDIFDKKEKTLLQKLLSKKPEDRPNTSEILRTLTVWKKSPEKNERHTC
inactive: [1] 0.02 | [2] 0.011 | [3] -0.055 | [4] -0.072 | [5] 0.003 | [6] 0.005 | [7] -0.039 | [8] -0.013 | [9] 0.016 | [10] -0.011 | [11] 0.014 | [12] 0.015 | [13] -0.025 | [14] 0.035 | [15] -0.009 | [16] 0.015 | [17] -0.008 | [18] -0.015 | [19] -0.019 | [20] -0.03

DYNC1I2 isoform 2 (UniProt Q13409)
Chain of UniProt Q13409 (Q13409 whole entry, looked up): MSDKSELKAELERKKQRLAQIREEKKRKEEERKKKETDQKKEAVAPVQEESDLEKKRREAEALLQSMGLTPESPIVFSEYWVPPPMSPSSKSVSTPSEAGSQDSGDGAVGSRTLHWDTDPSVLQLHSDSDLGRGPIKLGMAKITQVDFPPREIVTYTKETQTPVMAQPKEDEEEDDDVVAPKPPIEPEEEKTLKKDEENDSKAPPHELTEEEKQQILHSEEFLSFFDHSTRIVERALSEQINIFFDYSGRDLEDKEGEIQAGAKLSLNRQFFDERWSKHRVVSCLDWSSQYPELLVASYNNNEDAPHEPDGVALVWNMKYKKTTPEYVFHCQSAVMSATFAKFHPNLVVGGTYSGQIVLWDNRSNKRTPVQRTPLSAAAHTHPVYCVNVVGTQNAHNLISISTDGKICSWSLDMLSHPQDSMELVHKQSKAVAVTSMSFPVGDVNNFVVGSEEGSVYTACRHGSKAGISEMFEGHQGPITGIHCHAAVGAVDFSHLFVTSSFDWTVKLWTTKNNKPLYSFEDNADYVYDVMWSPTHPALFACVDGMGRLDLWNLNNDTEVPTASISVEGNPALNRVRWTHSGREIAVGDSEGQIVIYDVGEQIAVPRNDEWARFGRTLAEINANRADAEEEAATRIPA
inactive: [1] -0.012 | [2] -0.032 | [3] 0.108 | [4] -0.088 | [5] -0.127 | [6] -0.002 | [7] 0.055 | [8] 0.005 | [9] -0.006 | [10] 0.01 | [11] -0.101 | [12] -0.032 | [13] -0.04 | [14] -0.032 | [15] -0.017 | [17] 0.083 | [18] -0.019 | [19] -0.047 | [20] 0.012

FAT2 (UniProt Q9NYQ8)
inactive: [1] 0.215 | [2] -0.092 | [3] -0.311 | [4] 0.038 | [5] -0.076 | [6] -0.135 | [7] -0.147 | [8] -0.007 | [9] 0.01 | [10] -0.016 | [11] 0.01 | [12] 0.057 | [13] -0.156 | [14] -0.123 | [15] -0.314 | [16] -0.019 | [18] 0.166 | [19] 0.038 | [20] -0.023

FPGT (UniProt O14772)
Chain of UniProt O14772 (O14772 whole entry, looked up): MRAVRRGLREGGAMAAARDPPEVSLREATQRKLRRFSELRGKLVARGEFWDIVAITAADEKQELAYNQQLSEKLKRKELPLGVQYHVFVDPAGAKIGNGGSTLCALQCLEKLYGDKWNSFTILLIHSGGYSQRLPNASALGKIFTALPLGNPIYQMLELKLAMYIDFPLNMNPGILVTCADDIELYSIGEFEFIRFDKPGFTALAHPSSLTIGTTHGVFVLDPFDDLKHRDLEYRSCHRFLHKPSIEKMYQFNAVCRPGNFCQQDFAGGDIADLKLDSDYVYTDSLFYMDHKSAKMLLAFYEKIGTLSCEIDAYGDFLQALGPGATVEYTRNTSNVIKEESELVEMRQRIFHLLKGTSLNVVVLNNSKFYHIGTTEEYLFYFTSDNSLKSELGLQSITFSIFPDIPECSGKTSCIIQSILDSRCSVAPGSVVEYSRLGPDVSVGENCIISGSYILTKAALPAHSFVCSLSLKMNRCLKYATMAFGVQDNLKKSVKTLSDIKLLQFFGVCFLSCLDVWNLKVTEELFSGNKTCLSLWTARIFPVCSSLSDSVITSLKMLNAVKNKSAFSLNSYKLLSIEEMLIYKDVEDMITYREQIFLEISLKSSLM
inactive: [1] 0.031 | [2] -0.005 | [3] -0.003 | [4] 0.011 | [5] 0.023 | [6] -0.002 | [7] -0.108 | [8] 0.006 | [9] -0.013 | [10] 0.023 | [11] -0.016 | [12] -0.033 | [13] 0.005 | [14] 0.011 | [15] 0.014 | [16] 0.009 | [17] 0.029 | [18] 0.02 | [19] 0.003 | [20] -0.033

DSN1 (UniProt Q9H410)
inactive: [1] -0.021 | [2] 0.03 | [3] 0.037 | [4] 0.014 | [5] 0.01 | [6] -0.025 | [7] 0.032 | [8] -0.034 | [9] -0.024 | [10] 0.002 | [11] -0.004 | [12] -0.023 | [13] 0.011 | [14] 0.001 | [15] -0.015 | [16] 0.024 | [17] -0.018 | [18] 0.017 | [19] 0.025 | [20] -0.011

GGT7 (UniProt Q9UJ14)
Chain of UniProt Q9UJ14 (Q9UJ14 whole entry, looked up): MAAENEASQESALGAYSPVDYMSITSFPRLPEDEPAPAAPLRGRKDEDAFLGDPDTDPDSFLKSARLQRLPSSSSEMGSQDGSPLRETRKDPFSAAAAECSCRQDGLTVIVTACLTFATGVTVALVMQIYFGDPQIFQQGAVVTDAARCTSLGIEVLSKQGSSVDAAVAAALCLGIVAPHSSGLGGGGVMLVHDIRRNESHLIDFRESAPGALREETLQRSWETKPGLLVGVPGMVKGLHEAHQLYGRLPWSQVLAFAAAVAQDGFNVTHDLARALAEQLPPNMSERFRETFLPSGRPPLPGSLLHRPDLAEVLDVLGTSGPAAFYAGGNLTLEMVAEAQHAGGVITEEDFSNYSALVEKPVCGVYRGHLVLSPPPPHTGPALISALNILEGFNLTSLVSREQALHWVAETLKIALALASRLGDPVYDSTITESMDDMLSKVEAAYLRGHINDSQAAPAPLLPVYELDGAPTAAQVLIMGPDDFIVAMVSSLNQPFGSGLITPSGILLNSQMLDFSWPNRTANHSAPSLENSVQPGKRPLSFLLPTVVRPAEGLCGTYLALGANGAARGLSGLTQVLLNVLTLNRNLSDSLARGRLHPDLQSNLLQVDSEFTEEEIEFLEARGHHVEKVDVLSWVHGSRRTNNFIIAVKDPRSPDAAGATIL
inactive: [1] -0.04 | [2] 0.07 | [3] 0.021 | [4] -0.116 | [5] 0.094 | [6] -0.059 | [7] 0.018 | [8] 0.026 | [9] -0.023 | [10] 0.027 | [11] 0.019 | [12] 0.004 | [13] -0.07 | [14] -0.106 | [15] -0.05 | [16] 0.003 | [17] -0.066 | [18] -0.032 | [19] 0.035 | [20] 0.017
